Among all 310,000 compounds or so, about 17,000 (5.5%) were called active. Entries that show only a call come without a potency. Another 11% or so got no clear call; they are omitted. Calls come from the whole dose curve; as a rule, active = well fitted inhibition curve with a large enough effect; inconclusive = small, poorly fitted or top-dose-only effect, or effect the other way; inactive = no such curve, though single readings can be large or run the other way. The full list was thinned out, with actives kept by preference.
The compounds below were run against Nuclear receptor ROR-gamma (Mus musculus) (UniProt P51450) (assay: qHTS for inhibitors of ROR gamma transcriptional activity). Details: Drosophila S2 Gal4-RORgamma UAS-luciferase reporter, 20 h; series mostly up to 53.6 µM.
Sequence of Nuclear receptor ROR-gamma (Mus musculus) (P51450 whole entry, looked up, the tested form may be a part): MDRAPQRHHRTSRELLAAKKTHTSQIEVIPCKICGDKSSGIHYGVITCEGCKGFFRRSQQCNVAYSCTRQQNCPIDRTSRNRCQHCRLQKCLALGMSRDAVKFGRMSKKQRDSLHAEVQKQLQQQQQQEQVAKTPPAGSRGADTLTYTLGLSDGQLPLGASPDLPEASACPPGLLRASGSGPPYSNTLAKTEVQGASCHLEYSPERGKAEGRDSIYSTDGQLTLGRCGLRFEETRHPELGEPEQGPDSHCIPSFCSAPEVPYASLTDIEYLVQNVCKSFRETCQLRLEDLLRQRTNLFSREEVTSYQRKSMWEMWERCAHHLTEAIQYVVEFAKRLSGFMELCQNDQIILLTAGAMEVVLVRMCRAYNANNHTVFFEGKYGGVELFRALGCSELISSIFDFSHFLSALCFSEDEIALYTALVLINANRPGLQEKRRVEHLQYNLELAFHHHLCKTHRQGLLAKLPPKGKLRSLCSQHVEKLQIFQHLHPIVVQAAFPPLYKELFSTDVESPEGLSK
Procedure, shortened: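 Luciferase reporter read in Schneider cells carrying Gal4-RORγ (mouse) and UAS-Photinus luciferase; cells given compound 1 h before 700 uM copper sulfate induction, then incubated 20 h at ambient temperature.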
In the case of `COc1ccc(-c2cc(C(=O)NCc3ccco3)no2)cc1OC`, the Potency is reported as “inactive”.
With `CC(=O)c1cccc(NC(=S)N2CCCC2)c1` the Potency was “inactive”.
`Cc1c(NC(=O)Nc2cccc([N+](=O)[O-])c2)c(=O)n(-c2ccccc2)n1C` was tested, and the Potency was “inactive”.
For `Cc1cc(CN(C)C(=O)c2cc(COc3ccc(C)c(C)c3)on2)n[nH]1`, the Potency was “inactive”.
`O=C(Nc1ccc(CN2CCOCC2)cc1)c1cc(Cl)ccc1Cl` was tested, and the Potency was “inactive”.
With `Oc1c(Cl)cc(Cl)c(Cl)c1Cc1c(O)c(Cl)cc(Cl)c1Cl` the Potency was 5.62 µM (active).
`Cc1ccc(N=Nc2c(C)[nH]n(-c3ccccc3)c2=O)cc1` was tested, and the Potency was “inactive”.
In the case of `COc1ccc(C(=O)NCC(=O)N/N=C/c2cccnc2)cc1`, the Potency is reported as “inactive”.
For `O=C(CCC1CCCN(C(=O)c2ccc(F)c(F)c2)C1)N1CCN(c2ccccn2)CC1` (stereo not given), the Potency was “inactive”.
With `O=C(CSc1ccc(-c2ccco2)nn1)Nc1cccc(F)c1` the Potency was “inactive”.
For `C/C(=N\NC(=O)Cc1ccc(F)cc1)c1ccc(F)cc1`, the Potency was “inactive”.
For `COC(=O)COc1ccc2oc(=O)cc(C)c2c1`, the Potency was “inactive”.
For `CCN1C(=O)c2cccc3c(S(=O)(=O)Nc4ccccc4O)ccc1c23`, the Potency was “inactive”.
In the case of `Cc1ccc(C(=O)Nc2ccc(NC(=O)c3cccs3)cc2)c(C)c1`, the Potency is reported as “inactive”.
With `O=C(Nc1ccc(F)cc1)C(=O)c1cn(CC(=O)N2CCOCC2)c2ccccc12` the Potency was “inactive”.
With `C=CCC(Nc1ccccc1)c1cccc(OC)c1OC` (stereo not given) the Potency was “inactive”.
`CC1CCCCC1NC(=O)c1cn(C)c2ccc(S(=O)(=O)N3CCOCC3)cc2c1=O` (stereo not given) was tested, and the Potency was “inactive”.
`Cc1cc(C)n(CCNS(=O)(=O)c2ccc(Cl)cc2)n1` was tested, and the Potency was “inactive”.
`Cc1cccc(NC(=S)N2CCC(c3nc4ccccc4s3)CC2)c1` was tested, and the Potency was 12.6 µM (active).
With `Cc1cccnc1NC(=O)Cn1c(=O)oc2ccccc21` the Potency was “inactive”.
For `CCOC(=O)C1=C(CCc2ccccc2)NC(=O)NC1c1ccc2ccccc2c1` (stereo not given), the Potency was “inactive”.
With `COc1ccc(C(=O)O/N=C(\N)c2ccccn2)cc1[N+](=O)[O-]` the activity change, negative = inhibition was -42.4% [at 1.91 µM] (inactive).
`CCOC(=O)C(C)Sc1nc2ccccc2c(=O)n1CC1CCCCC1` (stereo not given) was tested, and the Potency was “inactive”.
With `O=C(OCc1ccc(Br)cc1)c1cccc(-c2nnc(-c3ccccc3)o2)c1` the Potency was “inactive”.
In the case of `Cc1cccn2c(=O)c3cc(C(=O)NC4CCCCC4)sc3nc12`, the Potency is reported as “inactive”.
For `COc1ccc(O)c(C=Nc2cc(C)on2)c1`, the Potency was “inactive”.
In the case of `CC(=O)c1ccc(Oc2cc(C)nc(-n3nc(C)cc3C)n2)cc1`, the Potency is reported as 14.1 µM (active).
With `CCC1(C)Cc2c(sc3nc(SC)[nH]c(=O)c23)CO1` (stereo not given) the Potency was “inactive”.
For `Cc1ccc(-c2c3c(=O)n(C)c(=O)n(C)c3cn2-c2ccccc2O)cc1`, the Potency was “inactive”.
With `COc1ccccc1N1CC(O)=C(c2nc3ccccc3s2)C1=N` the Potency was “inactive”.
With `Cn1nccc1C(=O)NC1CCCc2c1cnn2-c1ccc(F)cc1F` (stereo not given) the Potency was “inactive”.
For `O=C(Nc1ccccc1Cl)Nc1cccc2cccnc12`, the Potency was “inactive”.
With `Cc1cccc(N(CC(=O)Nc2ccc(-c3nc4ccc(C)cc4s3)cc2)S(C)(=O)=O)c1` the Potency was “inactive”.
`CC(=O)Nc1ccc(-c2nc3ccccc3o2)cc1` was tested, and the Potency was “inactive”.
With `COc1ccc(C2=NN(C(C)=O)C(c3ccccc3)C2)cc1` (stereo not given) the Potency was “inactive”.
With `O=C(N/N=C/c1ccc(Br)o1)c1cncc(Br)c1` the Potency was 5.62 µM (active).
In the case of `CCn1c(CSCc2c(Cl)cccc2Cl)n[nH]c1=S`, the Potency is reported as 3.16 µM (active).
With `COCCN1C(=O)N[C@@H](CCc2ccccc2)[C@H](C(C)=O)[C@H]1C` the Potency was “inactive”.
`Cc1coc(C)c1C(=O)CC1(O)C(=O)N(C)c2ccc(Cl)cc21` (stereo not given) was tested, and the Potency was “inactive”.
For `C=CCn1c(=O)c(C(=O)NCc2ccc3c(c2)OCO3)c(O)c2ccccc21`, the Potency was “inactive”.
`CC1C(=O)C(C)C(c2ccc(O)cc2)NC1c1ccc(O)cc1` (stereo not given) was tested, and the Potency was “inactive”.
With `CSCC[C@H](NC(=O)N1CCn2c1nc1ccccc12)C(=O)NC1CCCCC1` the Potency was “inactive”.
`COC(=O)Cc1cnc(NC(=O)CSc2nc(C(C)C)cc(=O)[nH]2)s1` was tested, and the Potency was “inactive”.
For `COc1ccc(CNC(=O)C2CCN(S(=O)(=O)c3ccc(SC)cc3)CC2)cc1`, the Potency was “inactive”.
In the case of `CCn1c(SCC(=O)NC2CC2)nnc1-c1ccccn1`, the Potency is reported as “inactive”.
`COc1ccccc1NC(=O)CSc1nnc(CNC(=O)c2ccccc2F)o1` was tested, and the Potency was “inactive”.
With `O=C(C/C(=N\NC(=O)c1ccccc1Br)C(F)(F)F)c1cccs1` the Potency was 14.1 µM (active).
With `CCOC(=O)c1cn[nH]c1NC(=S)Nc1ccccc1` the Potency was “inactive”.
`Cc1ccc(S(=O)(=O)N2CCOCC2)cc1C(=O)NCc1ccc(F)cc1` was tested, and the Potency was “inactive”.
With `Fc1ccc2nc(Nc3nc4c(s3)CCCC4)sc2c1` the Potency was 3.16 µM (active).
In the case of `C/C(=N\NC(=O)c1ccc(C)cc1)C1C(=O)c2ccccc2C1=O`, the Potency is reported as 0.891 µM (active).
For `O=C(CN(C(=O)CCC(=O)Nc1nccs1)c1ccc(F)cc1)NCc1ccc2c(c1)OCO2`, the Potency was “inactive”.
`COc1cc(C(=O)NCc2nnc(SCC(=O)Nc3nc4ccc(C)cc4s3)o2)cc(OC)c1OC` was tested, and the Potency was 2.51 µM (active).
`CCOc1cc(/C=C2\SC(N3CCCCC3)=NC2=O)ccc1O` was tested, and the Potency was “inactive”.
For `CCOC(=O)c1cc2cc3ccccc3cc2oc1=O`, the Potency was “inactive”.
With `O=C1CCCC2=C1C(c1ccccc1)n1c(s/c(=C/c3cccc(F)c3)c1=O)=N2` (stereo not given) the Potency was “inactive”.
For `CC1CCCCN1C(=O)Cn1c(=O)oc2cc(S(=O)(=O)N3CCCCC3)ccc21` (stereo not given), the Potency was “inactive”.
`COc1ccccc1OCCNC(=O)CCNC(=O)c1ccccc1Cl` was tested, and the Potency was “inactive”.
`O=C(Nc1ccc(S(=O)(=O)N2CCOCC2)cc1)c1ccc2ncsc2c1` was tested, and the Potency was “inactive”.
For `Cc1ccc(S(=O)(=O)NCc2ccc(C(=O)NC3CCC(C)CC3)cc2)cc1` (stereo not given), the Potency was “inactive”.
In the case of `CC(C)CCN(C(=O)c1csnn1)C(C(=O)NC1CCCC1)c1ccccc1` (stereo not given), the Potency is reported as “inactive”.
With `Cc1cc(C)c(NC(=O)CN2CCCCCC2)c(C)c1` the Potency was “inactive”.
`CCCCCc1c(C)nc(N2CCN(Cc3ccc4c(c3)OCO4)CC2)[nH]c1=O` was tested, and the Potency was “inactive”.
For `Cc1ccccc1C(=O)Nc1ccc(N2CCCCCC2)cc1`, the Potency was “inactive”.
For `COc1cc(NS(=O)(=O)c2ccc(NC(=S)NC(=O)c3ccc(Br)cc3)cc2)ncn1`, the Potency was “inactive”.
In the case of `Clc1ccc(-c2cc(-c3ccccn3)on2)c(Cl)c1`, the Potency is reported as 3.98 µM (active).
`Cc1ccc(CSCC(N)C(=O)O)cc1` (stereo not given) was tested, and the Potency was “inactive”.
`COc1ccc(NC(=S)NCCN2CCC(C)CC2)cc1` was tested, and the Potency was “inactive”.
In the case of `COC(=O)c1sc(-c2ccc(C(C)(C)C)cc2)cc1NC(=O)/C=C/C(=O)O`, the Potency is reported as 12.6 µM (active).
With `CCOC(=O)C1C(c2ccc(O)cc2)NC(=O)NC1(O)C(F)(F)F` (stereo not given) the Potency was “inactive”.
In the case of `Cc1cc(C)nc(Nc2n[nH]c(-c3ccccc3N)n2)n1`, the Potency is reported as 10 µM (active).
For `O=C(NC1CCCC1)C(c1ccco1)N(C(=O)c1ccco1)c1ccc(F)cc1` (stereo not given), the Potency was “inactive”.
`COc1ccc(/C=C2\SC(=O)N(CCC(=O)NCCCn3ccnc3)C2=O)cc1` was tested, and the Potency was “inactive”.
For `CC(NC(=S)NC1CCCCC1)C(c1ccccc1)N1CCOCC1` (stereo not given), the Potency was 5.01 µM (active).
In the case of `O=S(=O)(Cc1nnnn1-c1ccccc1)c1ccccc1`, the Potency is reported as “inactive”.
With `Cc1ccnc(NC(=O)CCCOc2ccccc2)c1` the Potency was “inactive”.
With `Cc1cc(-c2csc(N)n2)c(C)n1Cc1ccccc1` the Potency was “inactive”.
In the case of `O=C(N/N=C/c1ccco1)c1ccc(C(=O)N/N=C/c2ccco2)o1`, the Potency is reported as “inactive”.
With `COc1cc2cc(CN(CCN3CCCC3)C(=O)Nc3ccccc3Cl)c(=O)[nH]c2cc1OC` the Potency was “inactive”.
`CC(NC(=O)Cn1cc(C(F)(F)F)cc(Cl)c1=O)c1ccccc1` (stereo not given) was tested, and the Potency was “inactive”.
With `COc1ccc(N(CC(=O)Nc2ccc(F)c(F)c2)S(=O)(=O)c2c(C)[nH]c(=O)[nH]c2=O)cc1` the Potency was “inactive”.
In the case of `CC(C)[C@H](NC(=O)N1CCn2c1nc1ccccc12)C(=O)NCCc1ccccc1`, the Potency is reported as “inactive”.
`O=C(CCN1CCN(c2ccccc2)CC1)NNC(=S)Nc1ccccc1` was tested, and the Potency was 10 µM (active).
`CCOc1ccc(-c2noc(CCC(=O)NC3CCCC3)n2)cc1OC` was tested, and the Potency was “inactive”.
`CSc1ccc(NC(=O)/C=C/C(=O)O)cc1` was tested, and the Potency was 0.0794 µM (active).
For `CCC1C/C(=C/c2cccs2)C(=O)/C(=C/c2cccs2)C1` (stereo not given), the Potency was “inactive”.
In the case of `CC(C)c1ccc(C(=O)OC2CCOC2=O)cc1` (stereo not given), the Potency is reported as “inactive”.
With `COc1cc(/C=N/Nc2ccc(C)cc2)cc(Br)c1O` the Potency was “inactive”.
In the case of `CCOc1ccc(NC(=O)C2CCN(C(=O)N3CCOc4ccccc43)CC2)cc1`, the Potency is reported as “inactive”.
`COc1cc(OC)c(S(=O)(=O)Nc2ccccc2C(=O)O)cc1S(=O)(=O)Nc1ccccc1C(=O)O` was tested, and the Potency was “inactive”.
`CCOc1ccccc1NC(=O)Cn1ncc2ccc([N+](=O)[O-])cc21` was tested, and the Potency was “inactive”.
For `COc1ccc(C(=O)/C=C/Nc2ccccn2)cc1`, the Potency was 3.55 µM (active).
For `CCOC(=O)c1ccc(NC(=S)Nc2cc(C)cc(C)n2)cc1`, the Potency was 2 µM (active).
In the case of `COc1cccc(NC(=O)C(C)Oc2ccccc2)c1` (stereo not given), the Potency is reported as “inactive”.
In the case of `COc1ccc(N2CCC(N3CCN(C)C(CCO)C3)CC2)cc1` (stereo not given), the Potency is reported as “inactive”.
`COc1ccc(-c2noc(-c3cccc(OC)c3OC)n2)cc1OC` was tested, and the Potency was “inactive”.
With `Cc1ccc(OCC(=O)NCCCNC(=O)c2cccnc2)cc1C` the Potency was “inactive”.
With `CCCn1c(C2CCCN2c2nc(-c3ccc(OC)cc3)cs2)nc2ccccc21` (stereo not given) the Potency was 2 µM (active).
In the case of `CSc1ncccc1C(=O)NCc1ccccc1Cl`, the Potency is reported as “inactive”.
With `O=C(CN1C(=O)C2C3C=CC(C3)C2C1=O)Nc1nc(-c2ccccn2)cs1` (stereo not given) the Potency was “inactive”.
In the case of `Cn1c(=O)c2c(nc(NCc3ccccc3)n2CC(N)=O)n(C)c1=O`, the Potency is reported as “inactive”.
`CN1CCN(c2ccccc2NC(=O)COc2ccc(C3CCCCC3)cc2)CC1` was tested, and the Potency was “inactive”.
`O=C(CN1CCC(NC(=O)C2CC2)CC1)Nc1ccccc1[N+](=O)[O-]` was tested, and the Potency was “inactive”.
With `CCCCC1(C(=O)OCC)NC(c2ccc(O)cc2)C2C(=O)N(c3ccccc3)C(=O)C21` (stereo not given) the Potency was “inactive”.
`CCn1ccnc1CN(C)C(=O)c1cc(COc2ccc(-n3cncn3)cc2)on1` was tested, and the Potency was “inactive”.
Note: nearly all actives have a fitted effect of over 60% in size.
Potency is the fitted concentration of half-maximal effect.
